Records with an inconclusive call do not appear. Calls of active or inactive are those of the source. Calls come from the whole dose curve; as a rule, active = well fitted cell-killing curve with a large enough effect in the repeat runs; inconclusive = weak or mixed curves; inactive = no such curve, though single readings can be large or run the other way.
Experiment: qHTS assay to identify small molecule agonists of the peroxisome proliferator-activated receptor delta (PPARd) signaling pathway - cell viability counter screen (AID 743211); note: nearly all actives have a fitted effect of over 55% in size
Conditions: PPARd-bla HEK293H viability, CellTiter-Glo luminescence, 17 h; series mostly up to 62.6 µM; activity change, negative = cytotoxicity: at the top concentration
From the text: U.S. Tox21 Program National Center for Advancing Translational Sciences [NCATS] NIH Chemical Genomics Center [NCGC] U.S. Environmental Protection Agency [EPA] National Institutes of Environmental Health Sciences [NIEHS] National Toxicology Program [NTP] U.S. Food and Drug Administration [FDA] Tox21 Assay Overview: The peroxisome proliferator-activated receptors (PPARs) are lipid-activated transcription factors of the nuclear receptor superfamily with three distinct subtypes namely PPAR alpha, PPAR delta (PPARd) and PPAR gamma. All these subtypes heterodimerizes with Retinoid X receptor (RXR) and have different physiological functions. […] To identify the compounds that activate PPAR-delta signaling, GeneBLAzer PPAR delta UAS-bla HEK293H cell line (Invitrogen, Carlsbad, CA, USA) containing a beta-lactamase reporter gene under the control of an Upstream Activator Sequence (UAS) was used to screen the Tox21 compound library. The cytotoxicity of the Tox21 compound library against the PPARd-bla cell line was tested in parallel by measuring the cell viability using CellTiter-Glo assay (Promega, Madison, WI) in the same wells.
Tox21 Assay Protocol Summary: PPARd-bla cells were dispensed at 3000 cells/6uL/well in 1536-well black wall/clear bottom plates using a Multidrop Combi (Thermo Fisher Scientific, Waltham, MA) dispenser. After the assay plates were incubated at 37 C and 5% CO2 for 5 h, 23 nL of compounds dissolved in DMSO, positive controls or DMSO only was transferred to the assay plate by a Pintool station (Kalypsys, San Diego, CA). The assay plates were incubated at 37C for 17 h. After 1 uL of LiveBLAzerTM B/G FRET substrate was added using a Bioraptr Flying Reagent Dispenser (FRD) workstation (Beckman Coulter, Indianapolis, IN, USA), the plates were incubated at room temperature for 2 h, and fluorescence intensity was measured by an Envision plate reader (PerkinElmer, Shelton, CT). For cell viability readout that measures cytotoxicity, 3 ul/well of CellTiter-Glo reagent was added into the assay plates using a Bioraptr FRD. After 30 min incubation at room temperature, the luminescence intensity in the plates was measured using a ViewLux plate reader (PerkinElmer).
% is set by controls: 0 for no effect and ±100 for the full control effect.

| SMILES | activity change, negative = cytotoxicity |
| --- | --- |
| ClC1=C(Cl)C2(Cl)C(CBr)CC1(Cl)C2(Cl)Cl (stereo not given) | 7.01% (inactive) |
| O=P(O)(O)CN(CP(=O)(O)O)CP(=O)(O)O | 1.91% [at 29.1 µM] (inactive) |
| CCN(CCO)CCO | -1.42% (inactive) |
| C[C@H](N)C(=O)c1ccccc1 | 2.16% [at 81.1 µM] (inactive) |
| CCOC(=O)c1ncn2c1CN(C)C(=O)c1c(I)cccc1-2 | 17.3% (inactive) |
| C=CC(=O)OCCN(C)C | 0.173% (inactive) |
| CNC(=O)Oc1cc(C)c(N(C)C)c(C)c1 | -10.3% (inactive) |
| C=C(Cl)CSC(=S)N(CC)CC | -7.28% [at 81.1 µM] (inactive) |
| C=C(C)[C@H]1CN[C@H](C(=O)O)[C@H]1CC(=O)O | 15.8% (inactive) |
| Cn1c(N)nc2c3cccnc3ccc21 | 3.92% (inactive) |
| CCCCCCCCBr | -1.67% (inactive) |
| CC(C)[C@]12CC(=O)[C@H](C)[C@H]1C2 | 7.16% (inactive) |
| O=C(Cl)OCc1ccccc1 | 3.52% [at 81.1 µM] (inactive) |
| CC[C@@H](CO)NC(=O)[C@@H]1C=C2c3cccc4c3c(cn4C)C[C@H]2N(C)C1 | 0.0795% (inactive) |
| CCC(=O)OC1(c2ccccc2)CCN(C)CC1 | -1.97% [at 81.1 µM] (inactive) |
| ClCCCCCCCl | 4% (inactive) |
| N#CN | 5.73% [at 232 µM] (inactive) |
| CCN(CC)C1CCCCC1 | 3.63% (inactive) |
| CCOC(=O)C(SP(=S)(OC)OC)c1ccccc1 (stereo not given) | 1.28% (inactive) |
| COC(=O)c1ccc(CBr)cc1 | -1.9% [at 81.1 µM] (inactive) |

| SMILES | activity change, negative = cytotoxicity |
| --- | --- |
| C[C@H](CN1CCOCC1)C(C(=O)N1CCCC1)(c1ccccc1)c1ccccc1 | -16.3% [at 81.1 µM] (inactive) |
| ClC(Cl)(Cl)Cl | 0.798% (inactive) |
| N[C@@H](Cc1ccc(Oc2cc(I)c(O)c(I)c2)c(I)c1)C(=O)O | 8.21% (inactive) |
| NC1(c2ccccc2)CCCCC1 | -0.303% [at 81.1 µM] (inactive) |
| CCOC(=O)CCl | -1.01% (inactive) |
| CC1N=C(N)OC1c1ccccc1 (stereo not given) | -6.15% [at 81.1 µM] (inactive) |
| CNC(=O)NC(O)C(Cl)(Cl)Cl (stereo not given) | 1.57% (inactive) |
| O=C(Cl)C(Cl)(Cl)Cl | 3.91% [at 81.1 µM] (inactive) |
| CC1NCCOC1c1ccccc1 (stereo not given) | 4.24% (inactive) |
| O=C(O)C(Cl)Br (stereo not given) | -10.2% [at 81.1 µM] (inactive) |
| CNC(=O)O/N=C(/CSC)C(C)(C)C | -2.17% (inactive) |
| CC#Cc1cc(C)nc(Nc2ccccc2)n1 | -0.288% (inactive) |
| CCN[C@H](C)Cc1cccc(C(F)(F)F)c1 | -1.64% [at 81.1 µM] (inactive) |
| CCC1(c2cccc(O)c2)CCCCN(C)C1 (stereo not given) | -2.73% (inactive) |
| Brc1c(Br)c(Br)c(Br)c(Br)c1Br | 3.57% [at 5.95 µM] (inactive) |
| CCN(CCO)CCn1c(Cc2ccccc2)nc2c1c(=O)n(C)c(=O)n2C | 8.35% (inactive) |
| CS(=O)(=O)Cl | 6.59% [at 81.1 µM] (inactive) |
| CC[C@H](O)C(C[C@H](C)N(C)C)(c1ccccc1)c1ccccc1 | -15.2% [at 81.1 µM] (inactive) |
| Cn1c(CCCC(=O)O)nc2cc(N(CCCl)CCCl)ccc21 | 7.17% (inactive) |
| CC(Cc1ccccc1)NCCCCl (stereo not given) | -1.05% (inactive) |

Source: PubChem BioAssay (Tox21)
